{"source": "the supplement of paper PMC12024529", "data": [{"system": "HEK293 WT BDD-FVIII-Gluc", "experiment": "secreted FVIII-Gluc luciferase Z-score vs DMSO control; higher = more FVIII-Gluc secretion", "conditions": "5 µM", "procedure": "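Natural plant-compound library (480 compounds, ST catalogue IDs) screened on HEK293 cells stably expressing WT BDD-FVIII-Gaussia luciferase fusion at 5 µM. Secreted Gluc activity in the medium is given as a Z-score relative to DMSO controls.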", "values": [{"smiles": "CN1Cc2c(ccc3c2OCO3)C2C(O)Cc3cc4c(cc3C21)OCO4", "note": "(stereo not given)", "secreted FVIII-Gluc luciferase Z-score": -5.22}, {"smiles": "CC(=O)c1c(O)c(C)c(O)c(Cc2c(O)c3c(c(C(=O)/C=C/c4ccccc4)c2O)OC(C)(C)C=C3)c1O", "secreted FVIII-Gluc luciferase Z-score": -1.16}, {"smiles": "C[C@]1(C(=O)O)CCC[C@]2(C)c3cc(O)ccc3CC[C@@H]12", "secreted FVIII-Gluc luciferase Z-score": -1.23}, {"smiles": "CCC12CCCN3CCC4(c5ccc(OC)c(O)c5N(C(C)=O)C4CC1)C32", "note": "(stereo not given)", "secreted FVIII-Gluc luciferase Z-score": 0.655}, {"smiles": "O=CN1C[C@@H]2C[C@H](C1)c1cccc(=O)n1C2", "secreted FVIII-Gluc luciferase Z-score": 0.583}, {"smiles": "COc1cc2c(cc1OC)C13CCN4CC5=CCOC6CC(=O)N2C1C6C5CC43", "note": "(stereo not given)", "secreted FVIII-Gluc luciferase Z-score": 0.159}, {"smiles": "COc1ccn(C)c(=O)c1C#N", "secreted FVIII-Gluc luciferase Z-score": -0.599}, {"smiles": "CC1CC[C@@]2(NC1)O[C@H]1C[C@H]3[C@@H]4CC=C5C[C@@H](O)CC[C@]5(C)[C@H]4CC[C@]3(C)[C@H]1[C@@H]2C", "note": "(stereo not given in full)", "secreted FVIII-Gluc luciferase Z-score": -1.02}, {"smiles": "Cc1nccc2c1[nH]c1ccccc12", "secreted FVIII-Gluc luciferase Z-score": -0.617}, {"smiles": "CC(C)(C)[C@]1(O)C[C@@H]2OC(=O)C[C@@]23C(=O)O[C@@H]2OC(=O)[C@H](O)[C@]213", "secreted FVIII-Gluc luciferase Z-score": -0.32}, {"smiles": "C[C@@H]1C[C@@H]([C@H](O)CC2CC(=O)NC(=O)C2)C(=O)[C@@H](C)C1", "secreted FVIII-Gluc luciferase Z-score": -7.2}, {"smiles": "CO[C@]12C[C@@H](COC(=O)c3cncc(Br)c3)CN(C)[C@@H]1Cc1cn(C)c3cccc2c13", "secreted FVIII-Gluc luciferase Z-score": 0.94}, {"smiles": "Cc1cc2c(C(C)C)c(O)c(O)c(C=O)c2c(O)c1-c1c(C)cc2c(C(C)C)c(O)c(O)c(C=O)c2c1O", "secreted FVIII-Gluc luciferase Z-score": 1.13}, {"smiles": "COc1cc2c(cc1O)CC1c3c(cc(O)c(OC)c3-2)CCN1C", "note": "(stereo not given)", "secreted FVIII-Gluc luciferase Z-score": -0.91}, {"smiles": "NCCc1c[nH]c2ccc(O)cc12", "secreted FVIII-Gluc luciferase Z-score": 0.752}, {"smiles": "COc1ccc2c(c1OC)C(=O)O[C@H]2[C@@H]1c2cc3c(cc2CCN1C)OCO3", "secreted FVIII-Gluc luciferase Z-score": 0.0229}, {"smiles": "CN(C)Cc1c[nH]c2ccccc12", "secreted FVIII-Gluc luciferase Z-score": 0.161}, {"smiles": "COc1cc2c(cc1O)CCNC2C", "note": "(stereo not given)", "secreted FVIII-Gluc luciferase Z-score": 0.0191}, {"smiles": "O=C1C[C@@H]2OCC=C3CN4CC[C@]56c7ccccc7N1[C@H]5[C@H]2[C@H]3C[C@H]46", "secreted FVIII-Gluc luciferase Z-score": -0.432}, {"smiles": "CC(C)(O)[C@@H]1[C@H]2OC(=O)[C@@H]1[C@]1(O)C[C@H]3O[C@]34C(=O)O[C@H]2[C@]14C", "secreted FVIII-Gluc luciferase Z-score": -0.634}, {"smiles": "COc1cc2c(cc1OC)C(C)NCC2", "note": "(stereo not given)", "secreted FVIII-Gluc luciferase Z-score": 0.0745}, {"smiles": "CN1C[C@H](C(=O)N[C@]2(C)O[C@@]3(O)[C@@H]4CCCN4C(=O)[C@H](Cc4ccccc4)N3C2=O)C[C@@H]2c3cccc4[nH]cc(c34)C[C@H]21", "secreted FVIII-Gluc luciferase Z-score": 0.0715}, {"smiles": "CC1CCC2C(C)C(=O)OC3OC4(C)CCC1C32OO4", "note": "(stereo not given)", "secreted FVIII-Gluc luciferase Z-score": -0.111}, {"smiles": "CN(C)[C@@H]1C(=O)C(C(N)=O)=C(O)[C@@]2(O)C(=O)C3=C(O)c4c(O)cccc4[C@@](C)(O)[C@H]3[C@H](O)[C@@H]12", "secreted FVIII-Gluc luciferase Z-score": 0.919}, {"smiles": "CCN1C[C@]2(C)CC[C@H](O)[C@@]34C5C[C@@H]6[C@@H](OC)C[C@@](O)(C5[C@H]6O)[C@@H](CC23)C14", "note": "(stereo not given in full)", "secreted FVIII-Gluc luciferase Z-score": 0.562}, {"smiles": "O=CN1CCCCC1C1CC[C@H]2CCCCN2C1", "note": "(stereo not given in full)", "secreted FVIII-Gluc luciferase Z-score": 0.233}, {"smiles": "C/C=C/c1ccc2c(c1)OCO2", "secreted FVIII-Gluc luciferase Z-score": 0.131}, {"smiles": "CNC1C2CN3CCC(O2)C13", "note": "(stereo not given)", "secreted FVIII-Gluc luciferase Z-score": -1.02}, {"smiles": "C/C=C1/CN2CC[C@]34C(=C(C=O)[C@H]1C[C@H]23)Nc1ccccc14", "secreted FVIII-Gluc luciferase Z-score": 0.372}, {"smiles": "CCC1CN2CCC1CC2C(O)c1ccnc2ccc(OC)cc12", "note": "(stereo not given)", "secreted FVIII-Gluc luciferase Z-score": -0.168}, {"smiles": "CC(C)C[C@H]1C(=O)N2CCC[C@H]2[C@]2(O)O[C@](NC(=O)[C@@H]3C=C4c5cccc6[nH]cc(c56)C[C@H]4N(C)C3)(C(C)C)C(=O)N12", "secreted FVIII-Gluc luciferase Z-score": 0.241}, {"smiles": "OC[C@@H]1CCCN2CCCC[C@H]12", "secreted FVIII-Gluc luciferase Z-score": -0.141}, {"smiles": "COc1cc2c(c(OC)c1OC)-c1ccc(O)c(=O)cc1[C@@H](NC(C)=O)CC2", "secreted FVIII-Gluc luciferase Z-score": 0.222}, {"smiles": "C[C@]12CC[C@H](O)C[C@H]1CC[C@@H]1[C@@H]2C[C@@H](O)[C@]2(C)[C@@H](C3=CC(=O)OC3)CC[C@]12O", "secreted FVIII-Gluc luciferase Z-score": -7.45}, {"smiles": "C[C@@H](CO)NC(=O)[C@@H]1C=C2c3cccc4[nH]cc(c34)C[C@H]2N(C)C1", "secreted FVIII-Gluc luciferase Z-score": 0.475}, {"smiles": "O=c1ccc2cc(OC3OC(CO)C(O)C(O)C3O)c(O)cc2o1", "note": "(stereo not given)", "secreted FVIII-Gluc luciferase Z-score": 0.455}, {"smiles": "OC1COC(NC2OCC(O)C(O)C2O)C(O)C1O", "note": "(stereo not given)", "secreted FVIII-Gluc luciferase Z-score": 0.00225}, {"smiles": "COC(C)C(O)(C(=O)OC1=CCN2CC[C@H](O)[C@@H]12)C(C)C", "note": "(stereo not given in full)", "secreted FVIII-Gluc luciferase Z-score": -0.914}, {"smiles": "CC1=C2C3OC(=O)C(C)C3CC[C@@]2(C)C=CC1=O", "note": "(stereo not given in full)", "secreted FVIII-Gluc luciferase Z-score": 0.0932}, {"smiles": "CC(=O)OC1CC(OC2C(O)CC(OC3C(O)CC(OC4CCC5(C)C(CCC6C5CC(O)C5(C)C(C7=CC(=O)OC7)CCC65O)C4)OC3C)OC2C)OC(C)C1OC1OC(CO)C(O)C(O)C1O", "note": "(stereo not given)", "secreted FVIII-Gluc luciferase Z-score": -4}]}]}
